Outcome and Potency data for 10 compounds are collected here from PubChem BioAssay (Tox21).

A short description of test [1]: qHTS assay to identify small molecule antagonists of the vitamin D receptor (VDR) signaling pathway - cell viability counter screen (AID 743225). Further: nearly all actives have a fitted effect of over 50% in size. In a few lines:
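Same-well multiplex: following 16 h treatment of HEK 293T cells carrying a UAS-driven beta-lactamase reporter with compound and agonist (3 nM final), and a 2 h FRET substrate step, CellTiter-Glo was added and luminescence read after 30 min.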

Test [2] in a line: qHTS assay to identify small molecule agonists of the NFkB signaling pathway - cell viability counter screen (AID 1159515; calls by dose curve; further: series mostly up to about 61 µM; nearly all actives have a fitted effect of over 55% in size). The essentials: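 Parallel cytotoxicity counter screen in ME-180 cells carrying an NFkB-response-element beta-lactamase reporter, 2,000 cells/well. Compound exposure lasted 5 hr at 37 C, 5% CO2. Cell viability was quantified by CellTiter-Glo luminescence.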

A short description of test [3]: qHTS assay to identify small molecule agonists of the endoplasmic reticulum stress response signaling pathway (AID 1159516; active means well fitted activation curve with a large enough effect in the signal ratio in the repeat runs, not every such curve was filed as active; the % refers to the signal ratio). The essentials: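 Using a HeLa line with an ESRE-driven beta-lactamase gene, agonist activity was measured by FRET substrate fluorescence (460 and 530 nm emission) after cells were treated with compounds for 5 hr at 37 C and 5% CO2.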
(In qHTS, concentration-response curves come from the screen itself.)

A short description of test [4]: qHTS assay to identify small molecule agonists of the endoplasmic reticulum stress response signaling pathway - cell viability counter screen (AID 1159517; calls by dose curve;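 further: HeLa cells carrying an ER stress response element beta-lactamase reporter; series mostly up to about 61 µM; nearly all actives have a fitted effect of over 50% in size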). In a few lines: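 ESRE-bla HeLa cells (1,500/well) were plated overnight at 37 C and exposed to compounds for 5 hr. After the 2 hr beta-lactamase substrate read, CellTiter-Glo went into the same wells, and luminescence was read after 30 min at room temperature.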

Test [5] can be described thus: qHTS assay to identify small molecule antagonists of the retinoid-related orphan receptor gamma (ROR-gamma) signaling pathway - cell viability counter screen (AID 1159520). Further: nearly all actives have a fitted effect of over 50% in size. The essentials:
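Cytotoxicity was read from cellular ATP (CellTiter-Glo luminescence) after 16 hr at 37 C with 1 uM doxycycline induction. The inducer was added 2 hr after compound transfer to Tet-on ROR gamma CHO cells.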

In test [6] the target is Nuclear receptor ROR-gamma (Homo sapiens) (UniProt P51449). Briefly: qHTS assay to identify small molecule antagonists of the retinoid-related orphan receptor gamma (ROR-gamma) signaling pathway (AID 1159521;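 further: CHO cells with doxycycline inducible ROR-gamma driving an RORE luciferase reporter; top concentration of the series differs between compounds; nearly all actives have a fitted effect of over 50% in size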). The essentials:
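Inducible-expression reporter assay: doxycycline (1 uM final) switched on RORγ in CHO cells bearing a ROR response element-luciferase construct, with test compounds present from 2 h beforehand. Decreased luminescence after 16 h defined antagonist activity.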

A short description of test [7]: qHTS assay to identify small molecule agonists of the AP-1 signaling pathway - cell viability counter screen (AID 1159525; calls by dose curve; further: nearly all actives have a fitted effect of over 55% in size). In a few lines: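 Intracellular ATP by Cell Titer Glo luminescence (30 min, RT) in the same ME-180 AP-1-bla wells after the 5 h compound exposure at 37 °C. Normalised to tetra n-octyl ammonium bromide and DMSO controls.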
The nature of test [8]: qHTS assay to identify small molecule agonists of the AP-1 signaling pathway (AID 1159526; calls by dose curve).
Test [9] deals with Retinoic acid receptor RXR-alpha (Homo sapiens) (UniProt P19793). Briefly: qHTS assay to identify small molecule agonists of the RXR signaling pathway (AID 1159527; calls by dose curve; further: nearly all actives have a fitted effect of over 35% in size). In a few lines: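 Compounds in DMSO were added to RXR-alpha-UAS-bla HEK 293T cells kept in 2% charcoal-stripped serum, and incubated 16 hr at 37 C with 5% CO2. Reporter signal came from a 2 hr B/G FRET substrate step.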

Test [10] in a line: qHTS assay to identify small molecule antagonists of the retinoid acid receptor (RAR) signaling pathway - cell viability counter screen (AID 1159551). Further: nearly all actives have a fitted effect of over 35% in size. In a few lines:
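ATP-based viability, C3RL4 cells, 6 h at 37 C with 1 uM final retinol co-added after compound; luminescence read 30 min post CellTiter-Glo, RT.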

Test [11] in a line: qHTS assay to identify small molecule antagonists of the retinoic acid receptor (RAR) signaling pathway (AID 1159552; further: nearly all actives have a fitted effect of over 50% in size). The essentials: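 Antagonism of retinol-induced RARE reporter activity was measured in C3RL4 cells. Exposure to compounds and 1 uM final retinol lasted 6 hr at 37 C, with luminescence as endpoint.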
Test [12] in a line: qHTS assay to identify small molecule antagonists of the estrogen related receptor (ERR) signaling pathway from Tox21 library - cell viability counter screen (AID 1224834). Further: nearly all actives have a fitted effect of over 30% in size. Further: potency means the concentration at half of the fitted maximal effect. In a few lines: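 Compounds in DMSO were pinned onto ERR cells that had been incubated for 6 h, and the plates were held at 37 C for 17.5 h. CellTiter-Fluor reagent was then added and fluorescence was measured after 30 min.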

The nature of test [13]: qHTS assay to identify small molecule agonists of the RXR signaling pathway - cell viability counter screen (AID 1159529). The essentials:
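Counter screen: CellTiter-Glo luminescence. Cells: RXR-alpha-UAS-bla HEK 293T. Medium: 2% charcoal-stripped FBS. Treatment: 16 h, 37 C. Reagent incubation: 30 min, RT.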

Test [14] can be described thus: qHTS assay to identify small molecule agonists of the retinoic acid receptor (RAR) signaling pathway (AID 1159553). In a few lines:
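Quantitative high-throughput format: the Tox21 10K library was tested on C3RL4 RARE-luciferase cells for 6 hr at 37 C and 5% CO2, with luminescence measured after a 30 min room-temperature reagent step.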

Test [15] can be described thus: qHTS assay to identify small molecule antagonists of the estrogen related receptor (ERR) signaling pathway - cell viability counter screen (AID 1224818). Further: series mostly up to about 46 µM. The essentials:
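Quantitative high-throughput viability counter screen in ERR cells. Compounds (DMSO) incubated 17.5 h at 37 C; read-out was CellTiter-Fluor fluorescence.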

The nature of test [16]: qHTS assay to identify small molecule antagonists of the estrogen related receptor signaling pathway with the pleiotropic PPARgamma coactivator (PGC) cell viability counter screen (AID 1224822; further: series mostly up to about 46 µM). In a few lines: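 Cytotoxicity in the PGC/ERR cell line is assessed with CellTiter-Fluor, read as fluorescence intensity 30 min after reagent addition, following 17.5 h compound treatment at 37 C.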

A short description of test [17]: qHTS assay to identify small molecule antagonists of the estrogen related receptor (ERR) signaling pathway (AID 1224819). The essentials: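 ERR reporter cell line (NTP) plated at 2,000 cells/well, settled 6 h at 37C/5% CO2, then exposed to LOPAC compounds for 18 h at 37C. One-Glo luciferase luminescence read after 30 min at room temperature.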
Test [18] can be described thus: qHTS assay to identify small molecule agonists of the estrogen related receptor (ERR) signaling pathway (AID 1224820). In a few lines: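 An ERR cell line provided by NTP was seeded at 2,000 cells per well and allowed to settle for 6 h before compounds in DMSO were added. After 18 h at 37 C, luciferase activity was measured by One-Glo luminescence.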
Test [19] has as its system estrogen-related receptor alpha (ERRalpha) with PGC-1alpha coactivator, human. Briefly: qHTS assay to identify small molecule antagonists of the estrogen related receptor signaling pathway with the pleiotropic PPARgamma coactivator (PGC) (AID 1224821; calls by dose curve). In a few lines: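 A PGC/ERR cell line supplied by NTP is seeded, allowed 6 h at 37 C, and treated with test compounds in DMSO for 18 h. Signal is then measured as luciferase luminescence using One-Glo.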

The nature of test [20]: qHTS assay to identify small molecule agonists of the estrogen related receptor signaling pathway with the pleiotropic PPARgamma coactivator (PGC) (AID 1224823). The essentials:
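Compounds dissolved in DMSO are added by pin tool to PGC/ERR cells that have settled for 6 h, and incubation continues 18 h at 37 C. Reporter output is measured as One-Glo luminescence.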

Records with an inconclusive call do not appear. Values without a mark were called inactive. Calls of active or inactive are those of the source. Unless noted, the call rests on the fitted dose curve; in most records, active means well fitted curve in the direction sought with a large enough effect in the repeat runs; inconclusive means weak or mixed curves; inactive means no such curve, though single readings can be large; an effect the other way counts as inactive or inconclusive.

Chain of Retinoic acid receptor RXR-alpha (Homo sapiens) (P19793 whole entry, looked up): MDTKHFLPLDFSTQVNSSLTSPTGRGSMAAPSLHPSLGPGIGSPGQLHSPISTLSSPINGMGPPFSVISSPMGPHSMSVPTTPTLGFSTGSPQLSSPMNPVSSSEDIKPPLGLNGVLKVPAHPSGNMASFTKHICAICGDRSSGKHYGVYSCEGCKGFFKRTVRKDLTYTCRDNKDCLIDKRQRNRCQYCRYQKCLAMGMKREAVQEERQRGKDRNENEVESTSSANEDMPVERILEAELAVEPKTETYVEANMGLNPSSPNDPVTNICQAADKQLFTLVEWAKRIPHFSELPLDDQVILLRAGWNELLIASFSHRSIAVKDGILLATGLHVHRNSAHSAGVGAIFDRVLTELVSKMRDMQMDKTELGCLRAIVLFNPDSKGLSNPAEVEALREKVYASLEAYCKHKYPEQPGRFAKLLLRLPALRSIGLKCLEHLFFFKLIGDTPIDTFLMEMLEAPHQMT

For `C=C[Si](OC(C)=O)(OC(C)=O)OC(C)=O`, the result in test [1], in test [2], in test [3], in test [4], in [5] and in test [7] was inactive. Besides, the compound was classed as inactive in [8] and in [10]. Further, the Potency result in test [6], in [9], in [11] and in test [12] was “inactive” in each case.
On to `CC(=O)N1C[C@H](O)C[C@H]1C(=O)O`, for which the outcome in test [2], in [3], in [4], in test [5], in test [7] and in [8] was inactive. Moreover, the result in test [10] was inactive. Moreover, the Potency result in [6], in [13] and in [12] was “inactive” in each case.
In the case of `C[N+]1(C)[C@@H]2CC(OC(=O)[C@H](CO)c3ccccc3)C[C@H]1[C@@H]1O[C@@H]12` (some centres not stated), the compound was called inactive in test [1], in test [2], in test [3], in test [4], in test [5] and in test [7]. Further, the compound was called inactive in test [8] and in [10]. Moreover, the Potency result in test [6], in [13] and in test [14] was “inactive” in each case.
For `CO[C@@]1(NC(=O)CSC[C@@H](N)C(=O)O)C(=O)N2C(C(=O)O)=C(CSc3nnnn3C)CS[C@@H]21`, the outcome in test [1], in test [2], in [3], in test [4], in [5] and in test [7] was inactive. Besides, the compound was called inactive in [8] and in [10]. Further, the Potency result in [6], in test [9] and in [12] was “inactive” each time.
As for `COc1cc(C(=O)OC(COCCC(C)C)CN2CCOCC2)cc(OC)c1OC` (configuration not stated), the compound was called inactive in test [1], in test [2], in test [3], in test [4], in test [5] and in [7]. Moreover, the result in test [8] and in [10] was inactive. The Potency entry in [6], in [13] and in test [12] was “inactive” each time.
As to `c1ccc2sc(SN3CCOCC3)nc2c1`, the compound was classed as inactive in [1], in [2], in test [3], in test [4], in test [5] and in [7]. Also, the call in [8] and in test [10] was inactive. Moreover, the Potency entry in test [6], in test [13], in test [11] and in [12] was “inactive” throughout.
In the case of `CN(C)C(=O)Oc1cccc([N+](C)(C)C)c1`, the outcome in test [1], in test [2], in test [3], in test [4], in test [5] and in test [7] was inactive. Besides, the call in test [8], in test [10], in test [15] and in [16] was inactive. The Potency entry in test [6], in [13], in test [14] and in [12] was “inactive” in each case.
For the compound `CCN(Cc1ccccc1)c1ccccc1`, the call in [2], in [3], in [4], in test [5], in test [7] and in test [8] was inactive. For the same compound, the result in test [10] was inactive. The Potency result in [6], in test [9] and in [14] was “inactive” in each case. Besides, the Potency in test [12] is 24 µM (active).
`CC(N)C12CC3CC(CC(C3)C1)C2` (configuration not stated): the outcome in [1], in test [2], in test [3], in [4], in test [5] and in [7] was inactive. Besides, the call in test [8] and in test [10] was inactive. The Potency entry in [6], in test [13], in test [11], in test [14] and in test [12] was “inactive” in each case.
As to `CNCC(O)c1ccc(O)c(O)c1` (configuration not stated), the outcome in [1], in test [2], in [3], in test [4], in test [5] and in test [7] was inactive. The outcome in [8], in [10], in test [15], in test [17], in test [18] and in test [19] was inactive. For the same compound, the compound was classed as inactive in test [16] and in test [20]. Also, the Potency entry in [6], in test [13] and in test [14] was “inactive” each time.
